From PubChem
GRIN3A LBD mod = modulates the human NR3A ligand-binding domain; Tm shift relative to glycine control, % at 25 µM; NR3A LBD differential scanning fluorimetry, Tm shift; 0% = protein alone, 100% = glycine-bound protein; 2.5% of 340,000 active; AID 1259313;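 active = melting temperature shift of at least 10% of the positive control shift, at one fixed dose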
MPTP inh = permeability transition pore inhibition; isolated mouse mitochondria, Ca2+ swelling absorbance, 30 min; inhibition, % at 10 µM; 1.4% of 360,000 active; AID 602449;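 active = inhibition of 50% or more, scaled per plate between neutral and stimulator controls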
CSC inhib = blocks cancer stem cells | cancer stem cell-like cells viability, luminescence | 1.1% of 300,000 active | inhibition, % at 7.5 µM; in the data active = inhibition above about 75%; inconclusive = no clear call, values can overlap the other calls; tested in HMLE shEcad cells
Beta cell apopt = blocks beta cell apoptosis | INS-1E cytokine-induced death, ATP luminescence, 48 h; percent of positive-control rescue, neutral wells zero | protection from apoptosis, % (concentration not given with the values) | 0.8% of 300,000 active;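 active = Every replicate reaches about 75%, or at least half do and their mean reaches it too, limit read from the data; inconclusive = At least half of replicates reach the limit but their mean does not; inactive = Under half of replicates reach the limit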;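 note: higher means more ATP so stronger rescue from cytokine killing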
Gli-Sufu antag = blocks Gli-Sufu signaling in a luciferase reporter; Sufu-KO-LIGHT fibroblasts, Gli luciferase reporter luminescence; inhibition, % at 5 µM; 0.74% of 340,000 active;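 active = inhibition above about 55%, limit read from the data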
Mdm2 MdmX PPI = disrupts the human Mdm2-MdmX interaction; O15151+Q00987; SaOS-2 split-luciferase Mdm2/MdmX complementation, luminescence; inhibition, % at 8 µM; 3% of 330,000 active;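 active = inhibition of at least 50% at 8 µM in the primary screen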
Target sequence (O15151 whole entry, looked up): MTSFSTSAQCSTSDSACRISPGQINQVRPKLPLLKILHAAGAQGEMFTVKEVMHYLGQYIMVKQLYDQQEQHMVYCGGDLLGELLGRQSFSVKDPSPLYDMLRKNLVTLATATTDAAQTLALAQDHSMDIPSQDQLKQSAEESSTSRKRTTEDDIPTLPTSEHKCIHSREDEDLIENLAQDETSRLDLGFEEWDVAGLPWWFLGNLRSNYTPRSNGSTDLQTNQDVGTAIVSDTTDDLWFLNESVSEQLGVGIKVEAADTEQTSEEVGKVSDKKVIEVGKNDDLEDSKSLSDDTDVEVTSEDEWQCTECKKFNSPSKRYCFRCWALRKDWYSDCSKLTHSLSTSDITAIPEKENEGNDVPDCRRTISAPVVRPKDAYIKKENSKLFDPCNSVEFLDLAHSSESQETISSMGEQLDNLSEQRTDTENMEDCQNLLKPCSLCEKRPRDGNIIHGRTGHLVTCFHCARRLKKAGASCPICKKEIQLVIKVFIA
Target sequence (Q00987 whole entry, looked up): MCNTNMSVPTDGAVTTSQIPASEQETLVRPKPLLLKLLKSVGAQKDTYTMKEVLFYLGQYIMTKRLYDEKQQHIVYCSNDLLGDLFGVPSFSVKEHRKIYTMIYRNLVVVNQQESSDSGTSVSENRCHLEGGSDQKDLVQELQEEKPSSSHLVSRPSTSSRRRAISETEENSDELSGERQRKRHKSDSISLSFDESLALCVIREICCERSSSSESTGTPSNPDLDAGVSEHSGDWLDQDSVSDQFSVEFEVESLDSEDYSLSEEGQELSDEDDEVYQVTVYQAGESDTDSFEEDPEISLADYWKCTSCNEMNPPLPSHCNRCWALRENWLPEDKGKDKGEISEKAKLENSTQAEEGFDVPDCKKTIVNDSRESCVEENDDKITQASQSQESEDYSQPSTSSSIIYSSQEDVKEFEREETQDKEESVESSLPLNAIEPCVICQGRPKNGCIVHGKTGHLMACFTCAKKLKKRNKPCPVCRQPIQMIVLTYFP
A number is an active result; 0 = inactive; ? = inconclusive; - = no result given. In the library only some 6.6% were active in any assay of this set; here they are far more common.

SMILES	GRIN3A LBD mod	MPTP inh	CSC inhib	Beta cell apopt	Gli-Sufu antag	Mdm2 MdmX PPI
Cc1ccc(S(=O)(=O)N(C)C)cc1NC(=S)N1CCN(Cc2ccc3c(c2)OCO3)CC1	0	0	0	-	55	0
COc1ccccc1Cc1noc(COc2cccc(C)c2C)n1	22.5	0	0	0	0	0
CC1CCc2c(sc(NC(=O)Cn3nc(C(F)(F)F)c4c3CCCCC4)c2C#N)C1 (stereo unspecified)	16	0	0	0	0	0
Oc1[nH]c(N=C2N=c3ccccc3=N2)c2ccccc12	0	0	0	113	0	-
O=C(O)c1ccc(N/N=C/c2ccc(OC(=O)c3cccc(Cl)c3)cc2)cc1	0	0	0	0	61	0
CCCCC1CCC(C(=O)Nc2ccc(S(=O)(=O)Nc3nccs3)cc2)CC1 (stereo unspecified)	15	0	0	0	0	0
Cc1c(CCO)c(=O)n2c([nH]c3ccccc32)c1C#N	0	0	0	0	0	0
CC(C)COC(=O)N(C)C[C@@H]1OCc2cnnn2CCCC(=O)N([C@H](C)CO)C[C@H]1C	-	0	-	-	-	-
COc1ccc(C(=O)NC2CCCN(Cc3ccc(Cl)cc3)C2)c(OC)c1 (stereo unspecified)	0	0	0	-	0	0
CCOc1ccc(N2C(=O)Nc3ccc(Br)cc3C2(O)C(=O)NC(C)C)cc1 (stereo unspecified)	12	0	0	0	0	0
CCN1CCN(CCC(=O)Nc2ccc(Br)cc2)CC1	10	0	0	0	0	0
CCc1ncc(C(O)c2ccc(Cl)cc2)n1Cc1ccccc1 (stereo unspecified)	-	0	-	-	-	-
C[C@@H]1CN([C@@H](C)CO)C(=O)CCCn2nncc2CO[C@@H]1CN(C)C(=O)Nc1ccc(N2CCN(C)CC2)cc1	-	0	-	-	-	-
COc1ccc(Cl)cc1NC(=O)c1cc(-c2cc(C)ccc2O)n[nH]1	300	0	0	0	0	0
CCCCNC(=O)Nc1ccc(Br)cn1	0	0	0	0	0	0
O=C(NN1C(=O)/C(=C/c2ccc(O)cc2)SC1=S)c1ccccc1O	16.4	0	0	0	0	0
COc1ccc(-c2sc3ccc(N4CCOCC4)cc3c2-c2ccc(OC)c(F)c2)cc1	0	0	0	0	0	0
O=C(/C=C/c1ccccc1)c1cc(Br)ccc(=O)c1O	0	0	93	0	0	0
Cc1ccc(N(CC(=O)NC(C)C)C(=O)CCC(=O)Nc2ccccn2)c(C)c1	-	0	-	-	-	-
Cc1ccc(C(=O)/C=C/c2cc(Br)cc(Br)c2O)o1	0	0	94	0	0	0
COc1cc(/C=N/NC(=O)c2sc(N)c(C#N)c2C)ccc1O	15	0	0	0	0	0
O=C1CCN(C(=O)CSc2ccc(Cl)cc2)N1	0	0	0	0	0	0
CCN(CC)C(=O)Cn1cc(S(=O)(=O)CC(=O)NCCc2ccccc2)c2ccccc21	15	0	0	0	0	0
N=c1c(C(=O)NCc2ccccc2)cc2c(=O)n3ccccc3nc2n1Cc1ccco1	0	0	0	0	0	0
Cc1ccc(Sc2c(O)c3ccccc3n(C)c2=O)cc1	0	0	-	-	0	-
SMILES	GRIN3A LBD mod	MPTP inh	CSC inhib	Beta cell apopt	Gli-Sufu antag	Mdm2 MdmX PPI
O=C1C2C3C=CC(C3)C2C(=O)N1c1ccc(Cc2ccncc2)cc1 (stereo unspecified)	0	0	0	0	0	0
O=[N+]([O-])c1ccc(N/N=C/c2ccc(O)c(O)c2O)c(S(=O)(=O)N2CCOCC2)c1	23	0	-	-	0	0
O=C1C2C3C=CC(c4ccccc4)(C2C(=O)N1c1cccc(Cl)c1)C1C(=O)N(c2cccc(Cl)c2)C(=O)C31 (stereo unspecified)	23	0	0	0	0	0
COc1ccc(OCC(=O)Nc2nc3ccc(NC(C)=O)cc3s2)cc1	14.1	0	0	0	0	0
O=c1[nH]c(=O)n2ncnc2[nH]1	-	0	-	-	-	-
Cc1ccc(C(=O)NCCSC2CCCCC2)cc1S(=O)(=O)Nc1ccccc1	16.4	0	0	0	0	0
O=C(O)c1ccc(Cl)cc1Nc1nc2cc(Cl)ccc2o1	13.5	0	0	0	0	-
O=C(NCc1ccco1)c1ccc2c(c1)N(Cc1ccccc1)CCS2	0	0	128.7	0	0	0
Cc1cc(C)cc(C(O)c2ncc(-c3ccccc3F)[nH]2)c1 (stereo unspecified)	-	0	-	-	-	-
CN(N)c1nc(C(F)(F)F)nc2ccccc12	0	0	0	0	0	0
O=C(CCN1C(=O)C2CC=C(Cl)CC2C1=O)NCc1ccccc1 (stereo unspecified)	0	0	0	0	0	0
Nc1ccc(C(=O)OCc2csc(-c3ccccc3)n2)cc1[N+](=O)[O-]	29	0	0	0	0	0
Cc1cccc(C2=NN(c3ccccc3)[C@@H](C(=O)N3CCOC3=O)[C@@H]2C)c1	0	0	-	-	0	0
Cc1cccc(S(=O)(=O)c2c(N)n(/N=C/c3ccccc3)c3nc4ccccc4nc23)c1	0	0	0	0	0	0
O=C(O)c1ccc2c(c1)C(=O)/C(=C\c1ccco1)C2=O	0	0	0	0	0	0
COc1ccccc1CNc1nc(NCCNC(C)=O)c2sccc2n1	-	0	-	-	-	-
CC(C)(C)c1ccc(C(=O)Nc2cccc(-n3cnnn3)c2)cc1	0	0	0	-	0	0
Cc1ccccc1CNC(=O)c1ccccc1N(C)S(=O)(=O)c1ccccc1	0	0	-	-	0	0
FC(F)(F)c1ccccc1NC(=S)N1CCN(Cc2ccc3c(c2)OCO3)CC1	0	0	-	82	0	0
O=C(N/N=C/c1ccc([N+](=O)[O-])o1)c1ccc(O)cc1	0	0	0	100	0	-
Cc1ccccc1N(Cc1cc(=O)[nH]c2ccccc12)C(=O)C(C)C	0	0	0	0	0	0
CC1ON=C(c2cccc3ccccc23)N(C)C1=O (stereo unspecified)	-	0	-	-	-	-
COc1ccc(NC(=O)c2cc3ccc4c5ccccc5[nH]c4c3cc2O)cc1	229.5	0	0	0	0	0
CCN1CCN(C(=O)c2ccccc2NS(=O)(=O)c2ccc(Cl)cc2)CC1	0	0	0	0	0	0
CSc1ccc(/C=N/NC(=O)c2ccc(O)cc2)cc1	26	0	0	0	0	0
SMILES	GRIN3A LBD mod	MPTP inh	CSC inhib	Beta cell apopt	Gli-Sufu antag	Mdm2 MdmX PPI
COc1ccc(/C=C/C(=O)NCC(=O)N/N=C(/C)c2ccco2)cc1	14	0	0	0	0	0
COc1ccc(C(=O)C=Cc2ccc(OCc3ccccc3)c(OC)c2)cc1OC	-	0	-	-	-	-
Cc1cc([N+](=O)[O-])nn1CCCC(=O)Nc1sc2c(c1C(N)=O)CCCC2	17	0	0	0	0	0
CC(C)c1nn2c(N)c(/C=C3\C=Nc4ccccc43)c(=O)nc2s1	0	0	0	0	0	0
COc1cccc(-c2ccc(NC(=O)C3CCCN(CCCn4cccn4)C3)cc2)c1 (stereo unspecified)	10	0	0	0	0	0
Cc1ccc(NS(=O)(=O)c2cc(C(=O)Nc3cccc([N+](=O)[O-])c3)ccc2C)cc1	21.2	0	0	0	0	0
CC1(c2nc3ccccc3[nH]2)c2ccccc2C(=O)N1C1CC1 (stereo unspecified)	-	0	-	-	-	-
